USP28 inh – blocks human USP28 ubiquitin-rhodamine cleavage; purified USP28, Ub-rhodamine cleavage fluorescence, 30 min; inhibition, % at 25 µM; actives 3% (n = 47,000); AID 1645857
USP30 block – blocks human USP30 ubiquitin-rhodamine cleavage; purified USP30, Ub-rhodamine cleavage fluorescence; AID 1645860; actives 5.3% (n = 47,000); Q70CQ3; inhibition, % at 25 µM
USP17 inh – human USP17-like deubiquitinase inhibition; AID 1645855; actives 6.5% (n = 47,000); inhibition, % at 50 µM; A8MUK1; purified USP17, Ub-rhodamine cleavage fluorescence, 3 h
USP10 block – blocks human USP10 ubiquitin-rhodamine cleavage; Q14694; purified USP10, Ub-rhodamine fluorescence, 60 min; inhibition, % at 20 µM; actives 1.1% (n = 47,000); AID 1645856
USP8 inh – human USP8 deubiquitinase inhibition. purified USP8, Ub-rhodamine cleavage fluorescence, 30 min. actives 4.2% (n = 47,000). inhibition, % at 20 µM. P40818
Numbers without * were called inactive; i = inactive. In the library only some 13% were active in any assay of this set; here they are far more common. Cut-off read from the data, not from the text of the source: active = inhibition above about 30%; inactive = the rest.

SMILES | USP28 inh | USP30 block | USP17 inh | USP10 block | USP8 inh
Cc1cccc(-n2nnc(-c3nc(-c4ccccc4F)no3)c2N)c1C | -1 | -6 | 14 | -10 | 15
COc1cccc(OC)c1C(=O)Nc1cccc(-c2ccc(N3CCN(C)CC3)nn2)c1 | 4 | -13 | 41* | -1 | 16
Cc1nnc(SC(C)C(=O)Nc2ccc3[nH]c(=O)[nH]c3c2)n1Cc1ccccc1 (stereo not drawn) | 4 | -27 | -6 | 0 | -11
Cc1cccn2c(=O)c3cc(C#N)c(=O)n(-c4ccccc4[N+](=O)[O-])c3nc12 | -22 | -71 | 39* | -9 | 12
COc1ccccc1S(=O)(=O)N1CC[C@@H]2[C@H]1C(=O)N(C)[C@@H](C)C(=O)N2C | 11 | 18 | 8 | 1 | 10
Cc1ccc(C)c(NC(=O)N2CCN(Cc3nc4ccccc4o3)CC2)c1 | -3 | -13 | -7 | 2 | -1
COc1ccccc1N1CCN(C(=O)CSc2cc(=O)n(C)c3ccccc23)CC1 | 14 | 32* | 16 | 0 | -23
CC(=O)c1ccc(NC(=O)/C(=C/c2ccco2)n2nnnc2-c2ccccc2)cc1 | 12 | -128 | 51* | 0 | 62*
O=C(C1CN(Cc2ccncc2)Cc2ccnn2C1)N1CCOCC1 (stereo not drawn) | -2 | 1 | -3 | -2 | -20
Cc1[nH]ncc1C(=O)N1CCC(c2cccc(-n3ccnc3C(C)C)n2)CC1 | 4 | 14 | 8 | 1 | 9
Fc1ccccc1-c1nc(-c2ccncc2)ncc1-c1nnnn1-c1ccccc1 | 1 | 11 | 4 | 2 | 10
O=C(Cc1cccc(Cl)c1)NCCN1CCC(O)(c2cccc(F)c2)CC1 | 17 | 34* | 7 | -2 | 3
CCc1cnc(N2CCC3(CC2)CCN(c2cccnc2)C3=O)nc1 | 18 | 26 | -7 | 0 | -140
Cc1cc(NC(=O)Cn2c(=O)n(CCCCCC(=O)NCc3ccc4c(c3)OCO4)c(=O)c3sccc32)n[nH]1 | -4 | 21 | 26 | 6 | 5
O=C(c1ccccc1F)N1CCN(c2nc(-c3ccc(Cl)cc3)no2)CC1 | 9 | 44* | -6 | 3 | -1
Cc1ccc(NC(=O)CCc2nc3c(C)nn(-c4ccccc4)c3n(C)c2=O)cc1C | 5 | 7 | 27 | 14 | 1
CCOc1ccc2nc(C(=O)NCc3ccc4c(c3)OCO4)cn2n1 | 28 | 41* | 32* | -4 | -8
Cc1ccc(-c2noc(CNc3ccc(Oc4ccccc4)cc3)n2)cc1 | 22 | 8 | 30 | 5 | 79*
CC(=O)Nc1cccc(-c2cnc3sc(NC4CCCCC4)nn23)c1 | 3 | 12 | 2 | 14 | 47*
CCOc1ccccc1NC(=O)C(C#N)C(=O)c1ccc(CC)s1 (stereo not drawn) | -24 | -99 | -32 | -3 | -15
O=C(NCCc1nc(-c2ccc3c(c2)OCO3)n[nH]1)c1cccc(Br)c1 | 13 | 11 | 38* | 1 | 10
COc1cccc(N2CCN(c3ccc4nnc(CCC(=O)NC5CCCC5)n4n3)CC2)c1 | 7 | 20 | 22 | -2 | 65*
COC(=O)c1sccc1NC(=O)COc1ccsc1C(=O)OC | 7 | 22 | 51* | 1 | 5
Cc1ccccc1C(=O)N1CCC2(C1)Nc1cccnc1NC2=NCc1ccccc1 (stereo not drawn) | -171 | i | -125 | -2 | -133
O=C(N[C@@H]1CC[C@H]2Oc3ccccc3N[C@H]2[C@@H]1O)c1cncs1 | 8 | 4 | -6 | 1 | -19
SMILES | USP28 inh | USP30 block | USP17 inh | USP10 block | USP8 inh
COc1ccc(-c2nc3c(c(=O)c4ccccc4n3C)c(=O)n2CC(C)C)cc1 | 12 | 28 | 34* | 9 | 12
O=C(O)CCSc1nnc(-c2ccc(O)cc2)n1Cc1ccccc1 | -7 | -4 | -3 | 3 | -65
Cc1cc2c(=O)oc(-c3ccccc3Br)nc2s1 | 8 | 23 | 25 | 18 | 44*
Cc1cccc(-n2ncc(C(=O)N3CCc4ccccc43)c2-n2cccc2)c1 | 19 | 42* | 15 | 6 | 10
COc1ccc(NS(=O)(=O)c2ccc(NC(=O)Nc3ccc(Cl)cc3)cc2)cc1 | 42* | 29 | 56* | 29 | 21
CCOC(=O)c1[nH]c2c(c1Cc1ccccc1)C(=O)CC(C)(C)C2 | -12 | 0 | 42* | 1 | 4
O=C1CC2(CCCC2)CC(=O)N1c1ccc(Oc2ccccc2)cc1 | 9 | 24 | 17 | 2 | 22
COc1ccc(C)cc1NC(=O)NCCc1cn(C)c2ncccc12 | 16 | 5 | 2 | 0 | 10
CC(O)(CS(=O)(=O)Cc1ccccc1)C(=O)Nc1cccc(C(F)(F)F)c1 (stereo not drawn) | -2 | 1 | 5 | 0 | -1
CC(C(O)c1ccccc1)N(C)CC1C(=O)O[C@@H]2CC3=CCC[C@H](C)[C@@]3(C)[C@@H](O)[C@H]12 (stereo partly drawn) | 0 | 4 | 1 | -4 | 17
CC(C)Oc1ccc(C(=O)Nc2cccc(S(=O)(=O)N3CCCC3)c2)cc1 | 63* | 25 | 19 | 2 | 11
O=C(c1cccc2ncccc12)N1CCN(c2ccnc3cc(Cl)ccc23)CC1 | -8 | -373 | -102 | 1 | 48*
O=C(CSc1cc(N2CCCCC2)ncn1)Nc1ccc2c(c1)OCCO2 | 49* | -12 | -9 | -3 | -15
CNc1nc2c(c(=O)n1-c1ccccc1)CCN(C(=O)c1ccc3ccccc3c1)C2 | 17 | 43* | 12 | 2 | -12
Cc1cn2c(=O)cc(COC(=O)c3ccccc3Cl)nc2s1 | 7 | 8 | 2 | 0 | -10
O=C(Nc1cccc(-c2nc3ccccc3[nH]2)c1)c1cc2ccccc2oc1=O | -3 | 37* | 60* | 4 | 1
COc1ccc(CC(=O)Nc2cc(=O)[nH]c3nc(-c4ccco4)nn23)cc1 | 11 | -104 | 34* | -7 | -9
Cc1cc(C)cc(NC(=O)C2CC(=O)Nc3nc4ccccc4n32)c1 (stereo not drawn) | -4 | 5 | -2 | 40* | 46*
COc1cc(N)c(Cl)cc1C(=O)OCC(=O)c1ccc2c(c1)OCCO2 | 55* | 0 | 1 | 5 | -3
O=C(Nc1ccc(N2CCOCC2)cc1)c1cccc(S(=O)(=O)N2CCCC2)c1 | 5 | 16 | 12 | 3 | 17
C[C@@H]1OC2=C(C(=O)c3cccc(O)c3C2=O)[C@H](O)[C@@H]1O | 71* | 6 | 80* | 49* | 63*
O=S(=O)(O)c1cc2cc3ccccc3cc2[nH]1 | 0 | -41 | 61* | -2 | 87*
COc1cccc(N2CCN(c3ccc4nnc(CCC(=O)NCc5ccco5)n4n3)CC2)c1 | -5 | 2 | 0 | -8 | -9
Cc1cc(C)cc(-n2ccnc2SCC(=O)NCc2ccc3c(c2)OCO3)c1 | 7 | 6 | -7 | 3 | -6
CCOc1ccc2nc(NCCc3ccc(Cl)cc3Cl)sc2c1 | 44* | 16 | 11 | 8 | 9
Cc1ccc(CNC(=O)C2CCCN(c3cnc4nccnc4c3)C2)cc1 (stereo not drawn) | -248 | i | -138 | -5 | -180
COc1cccc(OC)c1C(=O)Nc1cccc(-c2ccc(N3CCCC3)nn2)c1 | 10 | 5 | 36* | 2 | 5
Cc1ccc(NS(=O)(=O)c2[nH]ncc2C(=O)Nc2cccc(F)c2)cc1 | 0 | -18 | 1 | 13 | 0

Screening data as filed in PubChem BioAssay.
